# What was measured:
# Assay in all cases: DAPPL (digital affinity profiling via proximity ligation, sequencing); 10 mM Tris-HCl pH 7.5, 50 mM NaCl, 1 mM DTT, 4% glycerol, room temperature, 30 min; GST-TFs on glutathione beads, 16-mer random dsDNA library, 0.1% formaldehyde crosslink after washing; high values mean tight binding
# Settings in all cases: protein: recombinant; tags: N-terminal GST; dsDNA, one strand shown
# ETV2 = target: T1, ETV2 (Homo sapiens, UniProt O00321 1-342)
# T1 sequence: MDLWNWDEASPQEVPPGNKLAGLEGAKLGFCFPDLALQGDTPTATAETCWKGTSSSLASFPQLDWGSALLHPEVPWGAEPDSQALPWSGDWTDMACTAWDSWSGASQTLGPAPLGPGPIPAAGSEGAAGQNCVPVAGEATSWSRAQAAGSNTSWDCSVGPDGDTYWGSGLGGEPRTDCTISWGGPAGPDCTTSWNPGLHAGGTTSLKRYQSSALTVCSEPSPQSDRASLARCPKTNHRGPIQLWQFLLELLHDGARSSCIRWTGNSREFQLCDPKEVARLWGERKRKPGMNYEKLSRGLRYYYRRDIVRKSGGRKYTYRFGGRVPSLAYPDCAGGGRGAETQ
# In short: (§1)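 Human transcription factors fused to GST were expressed in yeast, captured on glutathione beads, given DNA barcodes and pooled with a GST-only negative control. Pools were incubated with 200 nmole of a 16-mer random double-stranded DNA library in Tris/NaCl/DTT/glycerol buffer at room temperature for 30 min. They were then washed, crosslinked with 0.1% formaldehyde, proximity-ligated (BsaI/T4 ligase, 1 h, 37 °C), PCR-amplified and sequenced on an Illumina NextSeq500. Binding signal is each 6-mer's read frequency for a factor divided by its frequency for the GST control.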
# ELF3 = target: T2, ELF3 (Homo sapiens, UniProt P78545 1-371)
# T2 sequence: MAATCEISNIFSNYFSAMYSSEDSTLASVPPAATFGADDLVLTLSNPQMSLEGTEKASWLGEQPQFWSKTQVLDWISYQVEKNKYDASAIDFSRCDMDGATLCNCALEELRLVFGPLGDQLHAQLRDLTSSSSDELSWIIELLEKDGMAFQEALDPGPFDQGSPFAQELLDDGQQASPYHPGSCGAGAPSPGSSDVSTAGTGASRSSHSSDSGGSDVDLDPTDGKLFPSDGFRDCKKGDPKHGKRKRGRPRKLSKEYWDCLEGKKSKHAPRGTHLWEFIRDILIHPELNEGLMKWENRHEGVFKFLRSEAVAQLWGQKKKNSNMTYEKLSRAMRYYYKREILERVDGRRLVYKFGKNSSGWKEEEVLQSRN
# In short: as §1
# ETV1 = ETV1 (Homo sapiens, UniProt P50549 1-477)
# Chain of ETV1 (P50549 whole entry): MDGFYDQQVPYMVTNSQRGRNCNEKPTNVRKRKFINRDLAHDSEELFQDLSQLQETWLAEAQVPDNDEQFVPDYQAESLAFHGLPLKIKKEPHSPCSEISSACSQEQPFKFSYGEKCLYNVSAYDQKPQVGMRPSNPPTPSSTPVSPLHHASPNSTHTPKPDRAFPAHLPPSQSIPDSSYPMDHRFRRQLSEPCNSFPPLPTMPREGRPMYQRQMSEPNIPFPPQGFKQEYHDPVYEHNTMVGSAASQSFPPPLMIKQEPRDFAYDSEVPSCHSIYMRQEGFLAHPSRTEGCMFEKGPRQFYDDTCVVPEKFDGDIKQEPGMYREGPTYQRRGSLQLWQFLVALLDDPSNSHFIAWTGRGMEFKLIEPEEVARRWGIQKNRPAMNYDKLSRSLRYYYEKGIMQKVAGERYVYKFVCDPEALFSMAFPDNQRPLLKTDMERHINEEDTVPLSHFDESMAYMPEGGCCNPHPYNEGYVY
# In short: as §1
# ERF = target: T3, ERF (Homo sapiens, UniProt P50548 1-548)
# T3 sequence: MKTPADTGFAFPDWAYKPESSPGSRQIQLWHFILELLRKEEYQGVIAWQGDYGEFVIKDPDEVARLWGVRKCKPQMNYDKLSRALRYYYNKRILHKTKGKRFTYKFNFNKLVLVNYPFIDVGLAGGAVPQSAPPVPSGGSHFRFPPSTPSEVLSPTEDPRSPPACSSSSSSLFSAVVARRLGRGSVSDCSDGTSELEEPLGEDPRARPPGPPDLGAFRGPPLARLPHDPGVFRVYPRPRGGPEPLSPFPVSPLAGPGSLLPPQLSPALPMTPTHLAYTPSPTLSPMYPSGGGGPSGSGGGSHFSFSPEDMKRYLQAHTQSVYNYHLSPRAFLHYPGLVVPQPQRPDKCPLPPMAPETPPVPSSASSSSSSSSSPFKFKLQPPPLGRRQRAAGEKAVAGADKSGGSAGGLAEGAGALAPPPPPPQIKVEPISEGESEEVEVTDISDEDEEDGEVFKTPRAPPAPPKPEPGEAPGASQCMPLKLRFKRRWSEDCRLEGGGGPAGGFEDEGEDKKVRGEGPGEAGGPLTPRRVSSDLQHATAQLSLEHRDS
# In short: as §1
# ETV3L = target: T4, ETV3L (Homo sapiens, UniProt Q6ZN32 1-361)
# T4 sequence: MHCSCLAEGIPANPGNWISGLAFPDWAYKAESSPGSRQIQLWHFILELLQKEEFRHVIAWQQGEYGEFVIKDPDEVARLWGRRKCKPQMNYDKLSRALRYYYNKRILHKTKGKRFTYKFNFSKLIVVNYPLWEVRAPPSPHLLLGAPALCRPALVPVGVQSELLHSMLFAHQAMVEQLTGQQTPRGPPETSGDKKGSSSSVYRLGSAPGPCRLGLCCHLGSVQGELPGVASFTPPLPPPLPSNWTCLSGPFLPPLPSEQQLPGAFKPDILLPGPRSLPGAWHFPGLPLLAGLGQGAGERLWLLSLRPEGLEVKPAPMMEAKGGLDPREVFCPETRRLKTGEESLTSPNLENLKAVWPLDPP
# In short: as §1
# ETS2 = target: T5, ETS2 (Homo sapiens, UniProt P15036 1-469)
# T5 sequence: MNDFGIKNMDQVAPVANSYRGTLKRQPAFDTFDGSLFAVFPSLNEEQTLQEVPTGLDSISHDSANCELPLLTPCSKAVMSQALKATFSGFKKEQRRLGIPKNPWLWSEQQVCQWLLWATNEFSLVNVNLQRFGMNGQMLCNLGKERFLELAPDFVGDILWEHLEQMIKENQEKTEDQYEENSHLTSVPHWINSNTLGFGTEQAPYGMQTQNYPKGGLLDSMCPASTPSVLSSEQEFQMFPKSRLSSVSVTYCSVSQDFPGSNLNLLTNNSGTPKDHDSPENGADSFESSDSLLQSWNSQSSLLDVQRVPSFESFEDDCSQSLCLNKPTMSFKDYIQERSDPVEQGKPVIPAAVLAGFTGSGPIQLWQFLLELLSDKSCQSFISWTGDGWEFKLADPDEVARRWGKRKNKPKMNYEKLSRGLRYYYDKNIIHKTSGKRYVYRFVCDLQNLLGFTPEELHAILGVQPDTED
# In short: as §1
# SPDEF = target: T6, SPDEF (Homo sapiens, UniProt O95238 1-335)
# T6 sequence: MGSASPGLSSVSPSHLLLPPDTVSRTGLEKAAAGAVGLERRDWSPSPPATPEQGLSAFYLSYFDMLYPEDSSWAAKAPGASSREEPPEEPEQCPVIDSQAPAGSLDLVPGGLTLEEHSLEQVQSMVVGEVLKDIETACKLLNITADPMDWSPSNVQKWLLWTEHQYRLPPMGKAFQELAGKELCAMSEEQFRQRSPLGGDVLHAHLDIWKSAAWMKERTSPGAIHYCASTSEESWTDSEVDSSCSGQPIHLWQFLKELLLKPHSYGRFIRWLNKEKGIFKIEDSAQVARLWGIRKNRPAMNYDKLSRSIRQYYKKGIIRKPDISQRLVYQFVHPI
# In short: as §1
# ETV7 = target: T7, ETV7 (Homo sapiens, UniProt Q9Y603 1-341)
# T7 sequence: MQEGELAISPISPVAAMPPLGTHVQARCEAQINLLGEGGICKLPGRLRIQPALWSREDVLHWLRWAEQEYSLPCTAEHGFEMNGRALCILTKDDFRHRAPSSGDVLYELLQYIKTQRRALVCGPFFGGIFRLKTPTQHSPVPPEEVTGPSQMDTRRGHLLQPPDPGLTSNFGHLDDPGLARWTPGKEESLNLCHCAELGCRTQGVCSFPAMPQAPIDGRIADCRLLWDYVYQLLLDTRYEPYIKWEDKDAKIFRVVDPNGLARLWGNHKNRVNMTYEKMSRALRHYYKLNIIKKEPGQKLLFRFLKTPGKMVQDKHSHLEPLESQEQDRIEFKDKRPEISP
# In short: as §1
# ETV3 = target: T8, ETV3 (Homo sapiens, UniProt P41162-2 1-143)
# T8 sequence: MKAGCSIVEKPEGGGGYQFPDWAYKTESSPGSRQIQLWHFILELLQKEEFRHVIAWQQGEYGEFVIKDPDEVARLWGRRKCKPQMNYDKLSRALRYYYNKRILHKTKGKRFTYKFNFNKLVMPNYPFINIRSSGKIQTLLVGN
# In short: as §1
# ETV6 = ETV6 (Homo sapiens, UniProt P41212 1-452)
# Chain of ETV6 (P41212 whole entry): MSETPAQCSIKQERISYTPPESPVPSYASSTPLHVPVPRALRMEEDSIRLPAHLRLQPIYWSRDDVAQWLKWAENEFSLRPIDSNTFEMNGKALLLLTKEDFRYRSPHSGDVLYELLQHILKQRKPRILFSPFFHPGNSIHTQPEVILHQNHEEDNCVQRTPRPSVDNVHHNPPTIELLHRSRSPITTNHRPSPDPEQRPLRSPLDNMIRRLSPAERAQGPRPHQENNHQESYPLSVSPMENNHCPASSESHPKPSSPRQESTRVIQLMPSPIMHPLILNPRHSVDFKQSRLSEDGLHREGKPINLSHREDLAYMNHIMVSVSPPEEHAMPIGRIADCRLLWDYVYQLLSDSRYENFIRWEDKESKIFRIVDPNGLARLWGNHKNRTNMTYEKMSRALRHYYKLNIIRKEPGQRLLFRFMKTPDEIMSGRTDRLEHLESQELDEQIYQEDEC
# In short: as §1
sequence,measurement,setting,value
AAGATC,binding signal,ETV2,"1.13 fold enrichment (6-mer frequency, TF over GST control)"
same,binding signal,ELF3,"1.15 fold enrichment (6-mer frequency, TF over GST control)"
same,binding signal,ETV1,"1.08 fold enrichment (6-mer frequency, TF over GST control)"
same,binding signal,ERF,"1.12 fold enrichment (6-mer frequency, TF over GST control)"
same,binding signal,ETV3L,"1.03 fold enrichment (6-mer frequency, TF over GST control)"
same,binding signal,ETS2,"1.05 fold enrichment (6-mer frequency, TF over GST control)"
same,binding signal,SPDEF,"1.27 fold enrichment (6-mer frequency, TF over GST control)"
same,binding signal,ETV7,"1.08 fold enrichment (6-mer frequency, TF over GST control)"
same,binding signal,ETV3,"1.12 fold enrichment (6-mer frequency, TF over GST control)"
same,binding signal,ETV6,"1.01 fold enrichment (6-mer frequency, TF over GST control)"

# Source: publication PMC7862700, “An all-to-all approach to the identification of sequence-specific readers for epigenetic DNA modifications on cytosine”
